APP transl inh: APP translation inhibition | actives 0.82% (n = 190,000) | SH-SY5Y APP 5'UTR-luciferase reporter, luminescence | inhibition, % at 2 µM | AID 1285;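 active = inhibition above a set limit, derived from the sample mean plus 3 SD, cut at about 45% in these data; inconclusive = one replicate passes the limit while the other fails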
aSyn UTR inh: MLPCN primary screen, SNCA 5' untranslated region. alpha-synuclein 5'UTR reporter, inhibitor activity. actives 0.82% (n = 300,000). inhibition, % (tested at 7.5 µM); in the data active = inhibition above about 60%; inconclusive = no clear call, values can overlap the other calls;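 also: H4 neuroglioblastoma cells stably carrying SNCA 5'UTR luciferase fusion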
BaF3 parental: reduces parental Ba/F3 cell viability, JAK2V617F counter-screen. actives 1.1% (n = 220,000). CellTiter-Glo ATP luminescence. inhibition, % at 5.6 µM. AID 1486;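 active = inhibition above a per-campaign cutoff, the mean inhibition of all tested compounds plus 3 SD, cut at about 27% in these data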
Ba/F3 V617F tox: reduce viability of Ba/F3 cells dependent on JAK2V617F | inhibition, % at 5.6 µM | AID 1446 | Ba/F3 EpoR-JAK2V617F viability, ATP luminescence | actives 1.1% (n = 220,000);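 active = inhibition above the campaign mean plus 3 SD over all tested compounds, cut at about 24% in these data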;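 also: cytokine-independent growth of Ba/F3 cells driven by EpoR plus mutant JAK2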
IEC-6 tox: IEC-6 cytotoxicity, counter-screen for KLF5 inhibitors. inhibition, % at 5 µM. actives 0.78% (n = 290,000). luminescence viability; in the data active = inhibition above about 22%
KLF5 inhibitor: suppresses KLF5 promoter-driven expression; DLD-1 KLF5 promoter-luciferase reporter, luminescence; actives 0.23% (n = 290,000); inhibition, % at 5 µM;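 active = inhibition above a per-plate limit of that plate's mean compound inhibition plus 3 SD, cut at about 60% in these data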;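 also: higher means less KLF5 promoter-driven luciferase light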
Numbers stand for hits; . = inactive; ? = inconclusive; / = no result given. Compounds with a hit are over-represented: about 2.2% of the library has one in this group of screens.

SMILES	APP transl inh	aSyn UTR inh	BaF3 parental	Ba/F3 V617F tox	IEC-6 tox	KLF5 inhibitor
c1ccc(-c2noc(-c3ccccc3-c3ccccc3)n2)cc1	.	.	.	.	.	.
Cc1cc([N+](=O)[O-])ccc1NC(=O)/C=C/c1cccs1	.	.	.	.	.	.
Cc1ccc(NC(=S)NNC(=S)Nc2ccc(C)cc2C)cc1	92	113	30	82	.	.
Cc1ccccc1/C=C/c1cc[n+](C)cc1	.	.	58	50	.	.
Cc1ccc(S(=O)(=O)CCC(=O)N2CCN(c3ccc([N+](=O)[O-])cc3)CC2)cc1	/	.	/	/	.	.
CCOC(=O)c1cc(C(=O)c2ccccc2O)cn2c(=O)c3c(C)c(C)sc3nc12	.	.	.	.	.	.
CNc1ccccc1C(C)(C)c1cc(-c2cccc(OC)c2)no1	.	.	56	48	.	.
O=C1N/C(=C/c2ccc(N3CCOCC3)o2)C(=O)N1c1cccc(Cl)c1	75.7	.	.	.	.	.
CNC(=O)CN(c1cccc(Br)c1)S(C)(=O)=O	.	.	.	.	.	.
Cc1nc2ccccc2c(=O)n1/N=C/c1c(O)ccc2oc3c(c12)CCCC3	.	85.7	.	.	.	.
Oc1ccc(N=Nc2ccc3c(c2)OCCO3)c2ncccc12	/	.	66.6	92.3	.	.
COc1ccc(-c2c[n+]3c(n2-c2ccccc2)SCC3)cc1OC	.	.	77	46	.	.
Cc1nn(Cc2ccc(Cl)cc2)c(C)c1NC(=O)c1noc2c1CCc1ccccc1-2	.	.	.	.	.	.
NC(=O)CCCn1c(C(=O)c2ccc(Cl)cc2)c2ccc([N+](=O)[O-])cc2[n+]1[O-]	/	.	/	/	/	/
O=c1[nH]c(C2CCCN(S(=O)(=O)c3ccc(F)cc3)C2)nc2c1nnn2Cc1ccc(F)cc1 (stereo not drawn)	/	.	/	/	.	.
C/C(=N\NC(=O)C(C)Oc1ccc([N+](=O)[O-])cc1)c1ccccn1 (stereo not drawn)	63.1	72.3	.	.	.	.
CCc1ccc(/C=N/NC(=O)Cc2cccn2C)cc1	/	.	.	.	.	.
COc1ccccc1N1CCN(c2ccc3ccccc3n2)CC1	/	.	/	/	.	.
C#CC[N+](C)(C)CCCCCCCCC	.	65	62	82	.	.
Cc1noc(C)c1CSCC(=O)Nc1nnc(CC(C)C)s1	/	.	/	/	.	.
Cc1ccc(C(=O)Nc2ccc3c(c2)OCCO3)c(C)c1	/	73	/	/	.	65
O=C(COc1ccc(Cl)cc1Cl)NC1CCSC1=O (stereo not drawn)	.	.	.	.	.	.
O=C1c2ccccc2C(=O)C1c1ccc2ccccc2n1	.	94	.	.	.	.
Cc1ccc(S(N)(=O)=O)cc1NC(=O)/C=C/c1ccc2c(c1)OCO2	.	.	.	.	.	.
Nc1nc(Cl)nc2c1ncn2C1CC(O)C(CO)O1 (stereo not drawn)	/	87.1	/	/	/	/
SMILES	APP transl inh	aSyn UTR inh	BaF3 parental	Ba/F3 V617F tox	IEC-6 tox	KLF5 inhibitor
c1ccc(-c2nnc3n2CCCC3)cc1	.	.	.	.	.	.
CCc1nnc(NC(=O)c2nc(Cl)ccc2Cl)s1	/	.	/	/	.	.
C=C1C(=O)O[C@@H]2C[C@@H](C)[C@@H]3C=CC(=O)[C@@]3(C)[C@@H](OC(C)=O)[C@H]12	/	95	/	/	/	/
COc1ccc(S(=O)(=O)Nc2cc(SCC(=O)O)c(O)c3ccccc23)cc1	/	.	/	/	.	.
COC(=O)c1ccc(OC(=O)CS(=O)c2ccccc2[N+](=O)[O-])cc1 (stereo not drawn)	.	.	.	.	.	.
CCOc1cc(S(=O)(=O)n2ccnc2)ccc1Br	.	.	.	.	.	.
O=C(CCl)Nc1ccccc1C(=O)Nc1ccc2c(c1)OCO2	/	.	.	.	.	.
COCCn1c(=NC(=O)c2ccc(S(=O)(=O)N3CCOCC3)cc2)sc2cc(S(N)(=O)=O)ccc21	/	.	/	/	.	.
O=c1oc(-c2ccccc2)nc2ccsc12	/	.	39	.	.	.
CCC(=O)NC(Cc1ccccc1)c1ccc2c(c1)OCCCO2 (stereo not drawn)	.	.	31	39	.	.
CN(C)c1cc[n+](CC(=O)c2ccc(Br)cc2)cc1	.	.	56	51	.	.
Cc1cc(C)c(C(=O)C(C)OC(=O)c2ccc(Cl)nc2)cc1C (stereo not drawn)	/	.	/	/	.	.
CC1(C)CC(N=c2cc(-c3ccccc3)oc3ccc(Cl)cc23)CC(C)(C)N1	.	99	.	.	.	.
O=C(NC(Cc1ccccc1)c1ccc2c(c1)OCCCO2)c1ccccc1 (stereo not drawn)	.	.	.	.	.	.
COC(=O)c1ccc2nc(NC(=O)CSCC(=O)OCC(=O)c3ccccc3)sc2c1	.	.	.	.	.	.
C=CCN(C(=O)Nc1ccc(Cl)cc1)C1CC(=O)N(c2ccc(OC)cc2)C1=O (stereo not drawn)	47	.	.	.	.	.
O=C(OCc1nc(-c2ccccc2)oc1COC(=O)c1ccco1)c1ccco1	.	.	54.1	.	.	.
CCN(c1ccc(OC)cc1)S(=O)(=O)c1ccc(-c2cc(C)no2)s1	/	.	/	/	.	.
COc1ccc(NCc2ccc([N+](=O)[O-])s2)cc1	49.0	.	.	.	.	.
OCCN1CCN(C(c2cccs2)c2ccc3cccnc3c2O)CC1 (stereo not drawn)	.	/	86	100	50	83
Cc1ccc(-c2cn3nc(C)c(C)nc3n2)cc1	.	73	.	.	.	.
Cc1cc(Cl)c(C(=O)Nc2cccc(C(F)(F)F)c2)c(C)n1	/	.	/	/	.	.
O=C(N(c1ccccc1)c1ccccc1)N(c1ccccc1)c1ccccc1	/	.	.	.	.	.
CCCCN(CC)S(=O)(=O)c1ccc(C(=O)Nc2nnc(-c3ccccc3Cl)o2)cc1	.	76	.	.	.	.
COc1ccccc1C(c1c(N)n(C)c(=O)n(C)c1=O)C(C)[N+](=O)[O-] (stereo not drawn)	/	.	.	.	.	.
SMILES	APP transl inh	aSyn UTR inh	BaF3 parental	Ba/F3 V617F tox	IEC-6 tox	KLF5 inhibitor
Cc1cc(C)n(-c2nc(Nc3ccccc3C(F)(F)F)nc(-n3nc(C)cc3C)n2)n1	.	61.9	.	.	39.0	.
Cc1cccc(NC2=C/C(=N/S(=O)(=O)c3cccs3)c3ccccc3C2=O)c1	.	/	.	.	.	.
O=C(O)C(Cc1ccccc1)N1C(=O)c2c(Cl)c(Cl)c(Cl)c(Cl)c2C1=O (stereo not drawn)	/	.	/	/	/	/
CN[C@H]1CCc2cc(OC)c(OC)c(OC)c2-c2ccc(N(C)CC(OC)OC)c(=O)cc21	/	70.2	/	/	.	.
Cc1ccc(/C(N)=N/OC(=O)c2cccc(Cn3cc(C(F)(F)F)ccc3=O)c2)cc1	/	.	.	.	.	.
O=C(COC(=O)CCN1C(=O)/C(=C\C=C\c2ccccc2)SC1=S)Nc1cc(F)ccc1F	.	64	.	.	.	.
Cn1cc(/C=N/n2cnc3scc(-c4ccc(Cl)cc4)c3c2=O)c2ccccc21	90.4	87.0	.	.	22.0	.
COc1cccc2cc(C(=O)NCc3ccccc3Cl)c(=O)oc12	/	.	/	/	.	.

Screening data as filed in PubChem BioAssay.
